In PubChem BioAssay (Tox21):
Results filed as inconclusive are left out. Values without a mark were called inactive. Calls follow the shape of the dose curve; as a rule, active = well fitted activation curve with a large enough effect in the signal ratio in the repeat runs, with a control signal flat (not every such curve was filed as active); inconclusive = weak or mixed curves; inactive = flat fitted curve, though single readings scatter; the % refers to the signal ratio.

Assay: qHTS assay for small molecule activators of the heat shock response signaling pathway (AID 743210);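 also: HeLa cells with beta-lactamase reporter driven by heat shock elements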
Details: HeLa HSE-bla reporter, beta-lactamase ratio, 5 h; series mostly up to 62.6 µM; activation: at the top concentration
How it was run: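 Following overnight attachment, HSE-bla HeLa cells received test compounds for 5 h at 37 C; beta-lactamase activity was then detected via FRET substrate fluorescence.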
% is scaled to controls: 0 for no effect and ±100 for the full control effect.

| SMILES | activation |
| --- | --- |
| CC(=O)c1c(C)c([N+](=O)[O-])c(C(C)(C)C)c([N+](=O)[O-])c1C | 0.686% |
| Cc1ncsc1CCO | -0.286% |
| Cc1cccc(C(C)(C)C)c1O | 0.275% |
| O=C(O)c1cccc(N(Cc2cccnc2)c2ccc(OC(F)F)c(OC(F)F)c2)c1 | 0% |
| O=C(Cl)c1ccc([N+](=O)[O-])cc1 | 0.0043% |
| CCCCCCc1ccc(N)cc1 | 0.621% |
| COc1ccc([C@@H]2Sc3ccccc3N(CCN(C)C)C(=O)[C@@H]2OC(C)=O)cc1 | -0.524% |
| CCCCCCCCCC=O | 0.267% |
| N=C(N=C(N)N)N1CCOCC1 | 0.05% |
| CCOc1cc(OCC)c(C(=O)CCC(=O)O)cc1OCC | -0.699% |
| CCOc1nc2cccc(C(=O)O)c2n1Cc1ccc(-c2ccccc2-c2nn[nH]n2)cc1 | 0.759% |
| C[C@@H](C1=C(CCN(C)C)Cc2ccccc21)c1ccccn1 | 0.573% |
| SC1CCCC1 | 0.393% |
| CCN(CC)CCOC(=O)C1(c2ccccc2)CCCC1 | 0.5% |
| CCCCCCCCCCCCCCCBr | -1.51% |
| NCc1ccccc1 | -1.45% |
| C1=Cc2ccccc2C1 | -0.441% |
| CN(C)CC/C=C1\c2ccccc2COc2ccccc21 | 0.965% |
| CCN(CC)CCNC(C(=O)OCCC(C)C)c1ccccc1 (stereo unspecified) | -0.666% |
| CC(C)(C)C1CCCCC1O (stereo unspecified) | 0.429% |
| OCC1CC2CC1C1CCC(CO)C21 (stereo unspecified) | 0.172% |
